“And” between values parts separate entries of the source, which are not always exact repeats. Equal values may be shown once. Inconclusive results are not listed. A structure can be active in one record and inactive in another. The source made the active and inactive calls. Unless noted, calls follow the shape of the dose curve; as a rule, active = well fitted curve in the direction sought with a large enough effect in the repeat runs; inconclusive = weak or mixed curves; inactive = no such curve, though single readings can be large; an effect the other way counts as inactive or inconclusive.
Columns and labels:
[1] = A CellTox Green Cytotoxicity Assay to monitor cytotoxicity in HEK293 cells - 32 hour (AID 1224881); also: nearly all actives have a fitted effect of over 40% in size
Outline: (§1)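 Tox21 screen in HEK293: membrane-impermeant cyanine dye fluoresces on binding dead-cell DNA; compound pinned 5 h post-seeding, plates held at 37 C, signal read repeatedly through 40 h.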

[2] = A CellTox Green Cytotoxicity Assay to monitor cytotoxicity in HepG2 cells - 0 hour (AID 1224882); also: nearly all actives have a fitted effect of over 35% in size
Outline: (§2)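 Measurements at 0, 8, 16, 24, 32 and 40 h of treatment captured CellTox Green fluorescence in HepG2 cells that had been co-plated with reagent and preincubated 5 h at 37 C/5% CO2.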

[3] = A CellTox Green Cytotoxicity Assay to monitor cytotoxicity in HepG2 cells - 32 hour (AID 1224883); also: nearly all actives have a fitted effect of over 50% in size
Outline: as §2

[4] = A CellTox Green Cytotoxicity Assay to monitor cytotoxicity in HEK293 cells - 8 hour (AID 1224884); also: nearly all actives have a fitted effect of over 35% in size
Outline: as §1

[5] = qHTS RealTime-Glo MT Cell Viability Assay in HepG2 cells - 16 hour (AID 1224885); also: nearly all actives have a fitted effect of over 50% in size
Outline: (§3)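 HepG2 cells (600/well) were dispensed with RealTime-Glo reagents, incubated 5 h at 37 °C, then treated with compounds in DMSO for up to 40 h. Nonlytic NanoLuc luminescence reflecting viable cells was read at each stated time point.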

[6] = qHTS RealTime-Glo MT Cell Viability Assay in HEK293 cells - 24 hour (AID 1224886); also: nearly all actives have a fitted effect of over 50% in size; also: potency is read from the fitted curve at half-maximal effect
Outline: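 HEK293 cells seeded with NanoLuc/prosubstrate reagent, rested 5 h at 37 C, then dosed and kept at 37 C up to 40 h. Nonlytic real-time luminescence from viable cells read at 0, 8, 16, 24, 32 and 40 h.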

[7] = qHTS RealTime-Glo MT Cell Viability Assay in HEK293 cells - 8 hour (AID 1224887); also: top concentration of the series differs between compounds; nearly all actives have a fitted effect of over 50% in size
Outline: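 HEK293 + NanoLuc + prosubstrate, 600 cells/well; 5 h, 37 C/5% CO2; compound 23 nL in DMSO by pintool; 37 C; luminescence read at 0, 8, 16, 24, 32 and 40 h time points.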

[8] = A CellTox Green Cytotoxicity Assay to monitor cytotoxicity in HEK293 cells - 16 hour (AID 1224888); also: nearly all actives have a fitted effect of over 35% in size
Outline: as §1

[9] = qHTS RealTime-Glo MT Cell Viability Assay in HepG2 cells - 0 hour (AID 1224889); also: nearly all actives have a fitted effect of over 50% in size
Outline: as §3

[10] = A CellTox Green Cytotoxicity Assay to monitor cytotoxicity in HepG2 cells - 8 hour (AID 1224890); also: nearly all actives have a fitted effect of over 45% in size
Outline: as §2

[11] = qHTS assay to identify small molecule antagonists of the estrogen receptor alpha (ER-alpha) signaling pathway using the BG1 cell line in the presence of 0.1 nM 17-beta-estradiol - cell viability counter screen (AID 1259241); also: nearly all actives have a fitted effect of over 40% in size
Outline: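 Cytotoxicity counter-screen: live-cell protease activity measured by fluorescence (30 min reagent step) in the same wells. Cells were VM7Luc4E2 with endogenous ER-alpha and ERE-driven luciferase, treated 22 hr at 37C alongside 0.1 nM 17beta-estradiol final.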

[12] = qHTS assay to identify small molecule antagonists of the androgen receptor (AR) signaling pathway using the MDA cell line in the presence of 0.5 nM R1881 - cell viability counter screen (AID 1259242); also: nearly all actives have a fitted effect of over 45% in size
Outline: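 Concentration-response screen of compounds for toxicity in MDA-kb2 reporter cells: 16 hr at 37C with 0.5 nM R1881, endpoint live-cell protease fluorescence measured in the reporter wells.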

[13] = target: Estrogen receptor (Homo sapiens) (UniProt P03372); test: qHTS assay to identify small molecule antagonists of the estrogen receptor alpha (ER-alpha) signaling pathway using the BG1 cell line in the presence of 0.1 nM 17-beta-estradiol (AID 1259244); also: nearly all actives have a fitted effect of over 50% in size
Outline: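 Compounds were tested against 0.1 nM (final) 17beta-estradiol in VM7Luc4E2 cells, which express full-length ER-alpha and an ERE-luciferase reporter; luminescence was recorded following 22 h exposure.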

[14] = qHTS assay to identify small molecule phospholipidosis (PLD) inducers (AID 1259344; active = well fitted curve in the direction sought with a large enough effect; an effect the other way counts as inactive or inconclusive)
Outline: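 Read-out is LipidTOX Red fluorescence (ex 595/em 615) imaged in HepG2 cells after 24 h compound exposure at 37 C, with Hoechst nuclear counterstain (ex 352/em 461) allowing per-cell normalisation.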

[15] = qHTS assay to identify small molecule HDAC inhibitors (AID 1259364);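 also: wild-type HCT-116 cells with endogenous class I/II HDAC activity; top concentration of the series differs between compounds; nearly all actives have a fitted effect of over 45% in size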
Outline: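 Screening used wild-type human colon HCT-116 cells incubated overnight, dosed with compounds for 2 hours, and assayed with a homogeneous luminogenic HDAC I/II reagent for 30 minutes at room temperature.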

[16] = qHTS assay to identify small molecule agonists of the sonic hedgehog signaling (Shh) pathway - cell viability counter screen (AID 1259366); also: nearly all actives have a fitted effect of over 50% in size
Outline: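 Cytotoxicity counter screen: CellTiter-Fluor reagent added after 23 h compound exposure, then 1 h at 37C and fluorescence read. Cells were 3T3 Gli1-Luc, seeded 2,000 per well and dosed 4 h post-plating.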

[17] = qHTS assay to identify small molecule agonists of the sonic hedgehog signaling (Shh) pathway (AID 1259368; calls by dose curve;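 also: NIH/3T3-derived 3T3Gli1-Luc cells carrying a stable Gli1-driven firefly luciferase reporter; series mostly up to about 92 µM; nearly all actives have a fitted effect of over 15% in size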)
Outline: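 Hedgehog pathway agonism scored by increased firefly luciferase luminescence in 3T3Gli1-Luc cells treated 24 hr at 37 C; detection used a 30 min room-temperature reagent incubation.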

[18] = qHTS assay to identify small molecule HDAC inhibitors - cell viability counter screen (AID 1259365)
Outline: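 CellTiter-Glo luminescence (30 min, room temperature) reported viability after a 2 h compound exposure at 37 C. Cells: wild-type HCT-116, 1,500 per well, seeded the night before.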

[19] = target: Androgen receptor (Homo sapiens) (UniProt P10275); test: qHTS assay to identify small molecule antagonists of the androgen receptor (AR) signaling pathway using the MDA cell line in the presence of 0.5 nM R1881 (AID 1259243); also: nearly all actives have a fitted effect of over 50% in size
Outline: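 With R1881 held at 0.5 nM (final), compound effects on MMTV-luciferase expression in MDA-kb2 cells were scored by luminescence after a 16 hr, 37C incubation.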

[20] = qHTS assay to identify small molecule antagonists of the sonic hedgehog signaling (Shh) pathway - cell viability counter screen (AID 1259367); also: nearly all actives have a fitted effect of over 55% in size
Outline: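 Fluorescence read-out (CellTiter-Fluor, 1 hr at 37C) taken after 23 hr compound treatment of 3T3 Gli1-Luc cells stimulated with conditioned medium. Cells were seeded at 2,000 per well and pre-incubated 4 hr.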
% is scaled to controls: 0 for no effect and ±100 for the full control effect.

Estrogen receptor (Homo sapiens), sequence (P03372 whole entry, looked up): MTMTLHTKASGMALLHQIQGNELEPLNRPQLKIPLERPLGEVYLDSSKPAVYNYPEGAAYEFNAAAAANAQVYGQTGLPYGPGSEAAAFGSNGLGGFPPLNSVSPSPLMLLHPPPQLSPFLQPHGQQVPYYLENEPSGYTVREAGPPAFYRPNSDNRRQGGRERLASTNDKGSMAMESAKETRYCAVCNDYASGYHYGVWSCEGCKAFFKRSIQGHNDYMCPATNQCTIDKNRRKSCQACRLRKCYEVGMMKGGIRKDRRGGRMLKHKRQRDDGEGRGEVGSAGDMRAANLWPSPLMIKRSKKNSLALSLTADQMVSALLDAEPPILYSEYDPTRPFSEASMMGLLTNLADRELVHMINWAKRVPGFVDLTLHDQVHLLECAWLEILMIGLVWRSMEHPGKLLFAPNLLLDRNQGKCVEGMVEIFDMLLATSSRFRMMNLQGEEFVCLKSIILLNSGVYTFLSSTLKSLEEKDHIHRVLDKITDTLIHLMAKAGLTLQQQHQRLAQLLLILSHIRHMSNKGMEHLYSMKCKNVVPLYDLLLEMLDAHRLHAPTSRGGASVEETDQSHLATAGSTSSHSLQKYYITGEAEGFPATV
Androgen receptor (Homo sapiens), sequence (P10275 whole entry, looked up): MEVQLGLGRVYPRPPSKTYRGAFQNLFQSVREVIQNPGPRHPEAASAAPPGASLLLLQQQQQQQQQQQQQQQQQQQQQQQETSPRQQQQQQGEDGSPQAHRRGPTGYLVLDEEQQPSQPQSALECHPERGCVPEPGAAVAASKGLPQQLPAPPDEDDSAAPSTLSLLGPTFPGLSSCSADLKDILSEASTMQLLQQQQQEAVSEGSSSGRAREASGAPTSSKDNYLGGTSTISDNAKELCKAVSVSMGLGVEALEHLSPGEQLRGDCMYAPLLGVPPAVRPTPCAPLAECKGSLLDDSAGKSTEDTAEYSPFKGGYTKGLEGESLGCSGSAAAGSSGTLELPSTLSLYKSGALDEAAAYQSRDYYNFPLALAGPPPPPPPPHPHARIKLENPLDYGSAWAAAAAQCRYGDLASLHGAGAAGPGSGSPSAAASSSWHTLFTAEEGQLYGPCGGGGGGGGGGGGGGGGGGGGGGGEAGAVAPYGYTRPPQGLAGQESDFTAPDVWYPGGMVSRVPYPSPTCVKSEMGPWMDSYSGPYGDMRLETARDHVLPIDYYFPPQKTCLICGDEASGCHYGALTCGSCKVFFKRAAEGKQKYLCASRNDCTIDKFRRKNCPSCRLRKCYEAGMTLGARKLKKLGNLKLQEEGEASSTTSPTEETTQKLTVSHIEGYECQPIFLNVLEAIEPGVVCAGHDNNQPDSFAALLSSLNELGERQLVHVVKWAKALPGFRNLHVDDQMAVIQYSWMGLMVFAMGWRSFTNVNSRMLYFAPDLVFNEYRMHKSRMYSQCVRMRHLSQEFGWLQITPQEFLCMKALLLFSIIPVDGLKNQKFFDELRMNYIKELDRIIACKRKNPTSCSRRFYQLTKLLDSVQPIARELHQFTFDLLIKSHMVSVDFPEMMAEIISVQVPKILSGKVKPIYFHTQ

OB(O)O
inactive: Potency [1] | Potency [2] | Potency [3] | Potency [4] | Potency [5] | Potency [6] | Potency [7] | Potency [8] | Potency [9] | Potency [10] | Potency [11] | Potency [12] | Potency [13] | outcome [14] | Potency [15] | Potency [16] | Potency [17]

N[C@@H](Cc1cc(I)c(Oc2ccc(O)c(I)c2)c(I)c1)C(=O)O
inactive: Potency [1] | Potency [2] | Potency [3] | Potency [4] | Potency [5] | Potency [6] | Potency [7] | Potency [8] | Potency [9] | Potency [10] | Potency [11] | Potency [12] | Potency [13] | outcome [14] | Potency [15] | Potency [18] | Potency [16] | Potency [17]

COC(=O)CCCCC(=O)OC
inactive: Potency [1] | Potency [2] | Potency [3] | Potency [4] | Potency [5] | Potency [6] | Potency [7] | Potency [8] | Potency [9] | Potency [10] | Potency [11] | Potency [12] | Potency [13] | Potency [15] | Potency [16] | Potency [17]

Cc1ccccc1Cl
inactive: Potency [1] | Potency [2] | Potency [3] | Potency [4] | Potency [5] | Potency [6] | Potency [7] | Potency [8] | Potency [9] | Potency [10] | Potency [11] | Potency [12] | Potency [19] | Potency [13] | Potency [15] | Potency [18] | Potency [16] | Potency [20] | Potency [17]

OCC(CO)(CO)CO
inactive: Potency [1] | Potency [2] | Potency [3] | Potency [4] | Potency [5] | Potency [6] | Potency [7] | Potency [8] | Potency [9] | Potency [10] | Potency [11] | Potency [12] | Potency [13] | Potency [15] | Potency [18] | Potency [16] | Potency [20] | Potency [17]

O=C(Cl)c1ccc(C(=O)Cl)cc1
inactive: Potency [1] | Potency [2] | Potency [3] | Potency [4] | Potency [5] | Potency [6] | Potency [7] | Potency [8] | Potency [9] | Potency [10] | Potency [11] | Potency [12] | Potency [13] | Potency [15] | Potency [18] | Potency [16] | Potency [20] | Potency [17]

COc1cc(NC(=O)CC(C)=O)c(OC)cc1Cl
inactive and 21.9 µM (active): Potency [6]
inactive: Potency [1] | Potency [2] | Potency [3] | Potency [4] | Potency [5] | Potency [7] | Potency [8] | Potency [9] | Potency [10] | Potency [11] | Potency [12] | Potency [13] | Potency [15] | Potency [18] | Potency [16] | Potency [20] | Potency [17]

CCc1cccc(CC)c1N
inactive: Potency [1] | Potency [2] | Potency [3] | Potency [4] | Potency [5] | Potency [6] | Potency [7] | Potency [8] | Potency [9] | Potency [10] | Potency [11] | Potency [12] | Potency [19] | Potency [13] | Potency [15] | Potency [16] | Potency [20] | Potency [17]

OCC(O)CS (stereo unspecified)
inactive: Potency [1] | Potency [2] | Potency [3] | Potency [4] | Potency [5] | Potency [6] | Potency [7] | Potency [8] | Potency [9] | Potency [10] | Potency [11] | Potency [12] | Potency [19] | Potency [13] | outcome [14] | Potency [15] | Potency [18] | Potency [16] | Potency [20] | Potency [17]

Cc1cc(C)c(O)c(C)c1
inactive: Potency [1] | Potency [2] | Potency [3] | Potency [4] | Potency [5] | Potency [6] | Potency [7] | Potency [8] | Potency [9] | Potency [10] | Potency [11] | Potency [12] | Potency [13] | Potency [15] | Potency [18] | Potency [16] | Potency [20] | Potency [17]

CC(=O)CC(=O)N(C)C
inactive: Potency [1] | Potency [2] | Potency [3] | Potency [4] | Potency [5] | Potency [6] | Potency [7] | Potency [8] | Potency [9] | Potency [10] | Potency [11] | Potency [12] | Potency [13] | Potency [15] | Potency [18] | Potency [16] | Potency [17]

CN1CCCC1=O
inactive: Potency [1] | Potency [2] | Potency [3] | Potency [4] | Potency [5] | Potency [6] | Potency [7] | Potency [8] | Potency [9] | Potency [10] | Potency [11] | Potency [12] | Potency [13] | Potency [15] | Potency [18] | Potency [16] | Potency [20] | Potency [17]

CCCCCCCCCCCC(=O)N(C)CC(=O)O
inactive: cytotoxicity increase [1] 0.815% [at 6.97 µM] | Potency [2] | cytotoxicity increase [3] 2.96% [at 6.97 µM] | Potency [4] | Potency [5] | Potency [6] | Potency [7] | Potency [8] | Potency [9] | Potency [10] | Potency [11] | Potency [12] | Potency [13] | Potency [15] | Potency [16] | Potency [20] | Potency [17]

COc1c(Cl)ccc(Cl)c1C(=O)O
inactive: Potency [1] | Potency [2] | Potency [3] | Potency [4] | Potency [5] | Potency [6] | Potency [7] | Potency [8] | Potency [9] | Potency [10] | Potency [11] | Potency [12] | Potency [13] | Potency [15] | Potency [18] | Potency [16] | Potency [17]

CC(=O)Nc1ccc(CC(=O)O)cc1
inactive: Potency [1] | Potency [2] | Potency [3] | Potency [4] | Potency [5] | Potency [6] | Potency [7] | Potency [8] | Potency [9] | Potency [10] | Potency [11] | Potency [12] | Potency [13] | outcome [14] | Potency [15] | Potency [16] | Potency [20] | Potency [17]

CC(C)(CO)CO
inactive: Potency [1] | Potency [2] | Potency [3] | Potency [4] | Potency [5] | Potency [6] | Potency [7] | Potency [8] | Potency [9] | Potency [10] | Potency [11] | Potency [12] | Potency [19] | Potency [13] | Potency [15] | Potency [18] | Potency [16] | Potency [20] | Potency [17]

From PubChem BioAssay (Tox21)
